In PubChem BioAssay (NCI) one finds growth data, which are given here for twelve compounds.

SMILES strings stand for the structures. This is part of a sample that, as a whole, favours compounds with a hit. Of some 83,000 tested, about 20% had one in any assay.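 Growth was measured after 48 h exposure to one concentration of compound in 96-well plates. Values under 10 count as active.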 A number with no mark means an inactive call. The source made the active and inactive calls.

The test system of the experiment is MDA-MB-468 breast. The experiment can be described thus: NCI-60 one-dose screen, 48 h (100 = growth as untreated, 0 = no growth, -100 = all killed). Conditions: 10 µM unless noted.
`CC1(C(=O)O)CCC(N)(C(=O)O)C1(C)C` (configuration not stated): the growth was 115%.
For `Cc1c(CN(C)C)cc(C(C)C)cc1C(C)C`, the growth is 100%.
As for `COc1ccc(/C=C/C(=O)c2ccc(Oc3ncnc4ccccc34)cc2)cc1OC`, the growth is 28.4%.
Take `O=C(NCc1ccc(Cn2c(=O)sn(-c3ccc(Cl)cc3)c2=O)cc1)OCc1ccc2c(Cl)cc(Cl)c(O)c2n1`: the growth was 45.4%.
Take `CCCCN1CCN(c2ccc3nc(-c4ccc5nc(-c6cc(OC)c(OC)c(OC)c6)[nH]c5c4)[nH]c3c2)CC1`: the growth was 45.7%.
Regarding `O=C(CN1CCOCC1)Nc1ccc2ncnc(Nc3ccc(Oc4cccc(C(F)(F)F)c4)c(Cl)c3)c2c1`, the growth was -7.54% (active).
For the compound `COc1ccc(C2[C@@H](c3ccccc3)C(=O)N2c2cc(OC)c(OC)c(OC)c2)cc1F` (some centres not stated), the growth was -4.41% (active).
Take `Cc1ccccc1/C=C/C(=O)c1cccc(OCCCCOc2cccc(C(=O)/C=C/c3ccccc3C)c2)c1`: the growth was 86.1%.
Consider `O=[N+]([O-])c1cc(-c2ccccc2)c(O)c([N+](=O)[O-])c1`, for which the growth was 71.5%.
The figure for `COc1ccc(-c2cc(-c3ccc(OC)cc3)nc(NCCCNc3ccnc4cc(Cl)ccc34)n2)cc1` is 74.8%.
Take `CC1(C)C(=O)/C(=C\c2ccc(C(F)(F)F)cc2)C[C@]2(C)[C@H]3CC[C@@H]4[C@H]5[C@H](C(=O)/C=C/c6ccc(C(F)(F)F)cc6)CC[C@]5(CO)CC[C@@]4(C)[C@]3(C)CC[C@@H]12`: the growth was 104%.
Consider `COc1cc(/C=C/c2cc(/C=C/c3ccc(O)c(OC)c3)n(C(N)=O)n2)ccc1O`, for which the growth is -14.3% (active).
